Test results published in the supplement of paper PMC10849652.
About 8,800 targets were measured; listed, in parts, are those with a hit and a random draw of the rest. About 0.5% of all pairs of compound and target were hits. Values without a mark were called inactive.

Columns and labels:
Assay in all cases: log2 fold change, soluble protein after heating vs DMSO (PISA); higher = thermal stabilisation; K562 lysate, 10 uM; active = over 0.2 and 3.5 SD of the protein, either way, in both replicates (recomputed)
vemurafenib = compound: CCCS(=O)(=O)Nc1ccc(F)c(C(=O)c2c[nH]c3ncc(-c4ccc(Cl)cc4)cc23)c1F [vemurafenib]
Summary of the method: (§1)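 A 30 min treatment with 10 μM compound was applied to crude K562 extract at 1 mg/mL protein in PBS pH 7.4 with 1 mM MgCl2. Heating for 3 min spanned 48°C-58°C, after which aliquots were pooled, adjusted to 0.5% NP-40 at 4°C and spun at 21,000xg for 90 min. TMTpro 16plex LC-MS/MS of the supernatant, with channel sums equalised, gave values recorded as log-two fold change in thermal stability against solvent controls, from duplicates.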

[1] = compound: CCCS(=O)(=O)Nc1ccc(F)c(C(=O)c2c[nH]c3ncc(Cl)cc23)c1F
Summary of the method: as §1

barasertib = compound: CCN(CCCOc1ccc2c(Nc3cc(CC(=O)Nc4cccc(F)c4)[nH]n3)ncnc2c1)CCOP(=O)(O)O [barasertib]
Summary of the method: as §1

[2] = compound: CC[C@@H]1C(=O)N(C)c2cnc(Nc3ccc(C(=O)NC4CCN(C)CC4)cc3OC)nc2N1C1CCCC1
Summary of the method: as §1

volasertib = compound: CC[C@@H]1C(=O)N(C)c2cnc(Nc3ccc(C(=O)N[C@H]4CC[C@H](N5CCN(CC6CC6)CC5)CC4)cc3OC)nc2N1C(C)C [volasertib]
Summary of the method: as §1

[3] = compound: CCn1c(C(=O)N(C2CC2)C2CC2)cc2c3c(ncn3C)c(Nc3cc(C)n(C)n3)nc21
Summary of the method: as §1

[4] = compound: CCn1cc(-c2ccnc3[nH]c(-c4cccc(CN(C)C)c4)cc23)c(-c2ccc(NC(=O)N(C)C)cc2)n1
Summary of the method: as §1

[5] = compound: CN1CCC(CNc2ccc3ncc(-c4cccc(OC(F)(F)F)c4)n3n2)CC1
Summary of the method: as §1

saracatinib = compound: CN1CCN(CCOc2cc(OC3CCOCC3)c3c(Nc4c(Cl)ccc5c4OCO5)ncnc3c2)CC1 [saracatinib]
Summary of the method: as §1

sotrastaurin = compound: CN1CCN(c2nc(C3=C(c4c[nH]c5ccccc45)C(=O)NC3=O)c3ccccc3n2)CC1 [sotrastaurin]
Summary of the method: as §1

alvocidib = compound: CN1CC[C@H](c2c(O)cc(O)c3c(=O)cc(-c4ccccc4Cl)oc23)[C@H](O)C1 [alvocidib]
Summary of the method: as §1

Tubastatin A = compound: CN1CCc2c(c3ccccc3n2Cc2ccc(C(=O)NO)cc2)C1 [Tubastatin A]
Summary of the method: as §1

[6] = compound: CNC(=O)C1=CC=CC=C1NC2=NC(=NC=C2Cl)NC3=C(C=C(C=C3)N4CCOCC4)OC
Summary of the method: as §1

defactinib = compound: CNC(=O)c1ccc(Nc2ncc(C(F)(F)F)c(NCc3nccnc3N(C)S(C)(=O)=O)n2)cc1 [defactinib]
Summary of the method: as §1

[7] = compound: CNc1nc(-c2ccc3c(N)n[nH]c3c2)cc(N2C[C@@H](C(=O)NC3CCCCC3)CC[C@H]2C)n1
Summary of the method: as §1

encorafenib = compound: COC(=O)N[C@@H](C)CNc1nccc(-c2cn(C(C)C)nc2-c2cc(Cl)cc(NS(C)(=O)=O)c2F)n1 [encorafenib]
Summary of the method: as §1

[8] = compound: COC(=O)[C@H](CCSC)NC(=O)C1=C(C=C(C=C1)NC[C@H](CS)N)C2=CC=CC=C2
Summary of the method: as §1

alisertib = compound: COc1cc(Nc2ncc3c(n2)-c2ccc(Cl)cc2C(c2c(F)cccc2OC)=NC3)ccc1C(=O)O [alisertib]
Summary of the method: as §1

[9] = compound: COc1cc2nc(-c3cc(F)ccc3O)nc(N[C@@H]3CNC[C@H]3C(C)(C)O)c2cc1OC
Summary of the method: as §1

gefitinib = compound: COc1cc2ncnc(Nc3ccc(F)c(Cl)c3)c2cc1OCCCN1CCOCC1 [gefitinib]
Summary of the method: as §1

Chain of UniProt Q13535 (Q13535 whole entry, looked up): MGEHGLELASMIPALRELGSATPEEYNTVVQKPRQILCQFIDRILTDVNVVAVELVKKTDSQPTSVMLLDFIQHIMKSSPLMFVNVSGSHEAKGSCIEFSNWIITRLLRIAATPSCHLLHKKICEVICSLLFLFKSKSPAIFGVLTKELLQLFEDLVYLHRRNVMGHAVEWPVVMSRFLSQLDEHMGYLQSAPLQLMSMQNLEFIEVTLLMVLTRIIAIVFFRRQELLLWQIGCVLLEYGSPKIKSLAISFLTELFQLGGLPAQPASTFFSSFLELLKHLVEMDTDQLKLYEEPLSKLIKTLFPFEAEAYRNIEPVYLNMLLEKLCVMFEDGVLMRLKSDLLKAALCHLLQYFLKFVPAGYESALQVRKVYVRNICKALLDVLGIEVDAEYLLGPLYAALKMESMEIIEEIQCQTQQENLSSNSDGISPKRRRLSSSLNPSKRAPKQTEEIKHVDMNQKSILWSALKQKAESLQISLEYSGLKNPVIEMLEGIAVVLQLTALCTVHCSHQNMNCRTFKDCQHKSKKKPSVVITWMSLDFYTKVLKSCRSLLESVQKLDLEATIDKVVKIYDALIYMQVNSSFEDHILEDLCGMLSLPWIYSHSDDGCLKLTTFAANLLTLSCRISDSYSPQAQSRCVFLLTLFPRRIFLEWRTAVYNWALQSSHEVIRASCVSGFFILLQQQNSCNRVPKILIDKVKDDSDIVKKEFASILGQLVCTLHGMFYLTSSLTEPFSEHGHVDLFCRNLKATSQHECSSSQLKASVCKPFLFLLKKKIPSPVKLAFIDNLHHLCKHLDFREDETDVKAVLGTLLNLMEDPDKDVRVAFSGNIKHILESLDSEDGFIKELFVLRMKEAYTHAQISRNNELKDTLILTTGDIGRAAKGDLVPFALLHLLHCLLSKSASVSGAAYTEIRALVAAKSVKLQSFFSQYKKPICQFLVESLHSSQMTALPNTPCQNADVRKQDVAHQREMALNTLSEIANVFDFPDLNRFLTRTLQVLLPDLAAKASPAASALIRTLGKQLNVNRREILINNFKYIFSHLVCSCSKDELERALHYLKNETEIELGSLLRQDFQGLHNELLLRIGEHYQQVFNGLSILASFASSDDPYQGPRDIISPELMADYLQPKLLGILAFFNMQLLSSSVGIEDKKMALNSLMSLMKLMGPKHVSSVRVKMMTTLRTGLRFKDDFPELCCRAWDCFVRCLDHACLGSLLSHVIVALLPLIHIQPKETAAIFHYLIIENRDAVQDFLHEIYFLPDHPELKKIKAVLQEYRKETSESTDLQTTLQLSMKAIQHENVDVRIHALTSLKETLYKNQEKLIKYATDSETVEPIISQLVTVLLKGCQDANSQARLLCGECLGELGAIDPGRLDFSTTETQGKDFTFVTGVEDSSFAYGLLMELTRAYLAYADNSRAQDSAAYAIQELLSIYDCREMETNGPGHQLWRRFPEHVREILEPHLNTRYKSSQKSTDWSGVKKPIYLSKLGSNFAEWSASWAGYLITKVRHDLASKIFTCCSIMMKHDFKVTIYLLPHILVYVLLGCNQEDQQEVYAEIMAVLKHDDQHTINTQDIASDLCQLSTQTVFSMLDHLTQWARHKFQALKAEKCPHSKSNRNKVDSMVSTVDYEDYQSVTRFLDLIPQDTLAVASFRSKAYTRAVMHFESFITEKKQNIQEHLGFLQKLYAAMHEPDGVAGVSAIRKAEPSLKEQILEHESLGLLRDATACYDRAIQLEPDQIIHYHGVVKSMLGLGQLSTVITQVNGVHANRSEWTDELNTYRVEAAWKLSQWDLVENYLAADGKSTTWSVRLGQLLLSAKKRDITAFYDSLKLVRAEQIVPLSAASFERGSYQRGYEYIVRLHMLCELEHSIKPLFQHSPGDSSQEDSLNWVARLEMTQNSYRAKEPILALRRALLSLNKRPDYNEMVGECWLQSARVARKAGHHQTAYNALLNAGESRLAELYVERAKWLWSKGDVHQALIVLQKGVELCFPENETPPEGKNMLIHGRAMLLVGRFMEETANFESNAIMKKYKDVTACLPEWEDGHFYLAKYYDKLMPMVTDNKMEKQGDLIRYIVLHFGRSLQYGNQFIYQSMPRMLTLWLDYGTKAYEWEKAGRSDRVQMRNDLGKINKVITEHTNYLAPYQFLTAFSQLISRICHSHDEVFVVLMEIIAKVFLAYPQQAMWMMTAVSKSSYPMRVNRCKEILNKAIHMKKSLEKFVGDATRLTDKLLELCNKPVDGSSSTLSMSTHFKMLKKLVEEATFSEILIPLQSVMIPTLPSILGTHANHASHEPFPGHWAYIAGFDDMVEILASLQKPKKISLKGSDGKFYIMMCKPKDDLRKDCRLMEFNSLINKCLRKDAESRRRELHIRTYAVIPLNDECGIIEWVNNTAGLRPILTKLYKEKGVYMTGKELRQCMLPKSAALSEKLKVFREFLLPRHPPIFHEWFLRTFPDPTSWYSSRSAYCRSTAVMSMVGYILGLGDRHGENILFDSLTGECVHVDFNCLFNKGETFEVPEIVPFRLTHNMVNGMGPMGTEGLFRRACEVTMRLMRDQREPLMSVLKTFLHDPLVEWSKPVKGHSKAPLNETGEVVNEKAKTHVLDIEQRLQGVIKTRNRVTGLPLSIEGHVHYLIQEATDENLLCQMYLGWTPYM
Chain of UniProt Q8WXE1 (Q8WXE1 whole entry, looked up): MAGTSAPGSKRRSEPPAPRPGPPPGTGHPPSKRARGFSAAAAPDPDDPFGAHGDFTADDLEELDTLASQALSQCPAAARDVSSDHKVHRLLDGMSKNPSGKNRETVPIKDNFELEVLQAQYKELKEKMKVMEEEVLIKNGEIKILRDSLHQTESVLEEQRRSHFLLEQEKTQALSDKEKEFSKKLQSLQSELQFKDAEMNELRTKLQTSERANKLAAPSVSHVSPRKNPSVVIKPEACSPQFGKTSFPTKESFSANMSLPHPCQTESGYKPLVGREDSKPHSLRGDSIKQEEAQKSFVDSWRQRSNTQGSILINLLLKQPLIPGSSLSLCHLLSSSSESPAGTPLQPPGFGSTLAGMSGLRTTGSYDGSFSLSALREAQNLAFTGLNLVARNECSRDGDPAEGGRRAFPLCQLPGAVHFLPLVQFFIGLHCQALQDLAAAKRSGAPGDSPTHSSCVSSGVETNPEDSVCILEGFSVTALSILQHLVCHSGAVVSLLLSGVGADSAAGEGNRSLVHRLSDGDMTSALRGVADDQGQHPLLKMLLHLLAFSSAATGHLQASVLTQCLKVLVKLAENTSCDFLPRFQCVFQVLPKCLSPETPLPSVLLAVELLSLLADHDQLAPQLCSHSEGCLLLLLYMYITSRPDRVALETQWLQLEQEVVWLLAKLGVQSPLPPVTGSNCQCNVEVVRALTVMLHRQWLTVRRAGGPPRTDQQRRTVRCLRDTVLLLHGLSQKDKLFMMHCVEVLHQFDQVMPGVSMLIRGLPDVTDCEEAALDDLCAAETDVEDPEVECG
Chain of UniProt O75794 (O75794 whole entry, looked up): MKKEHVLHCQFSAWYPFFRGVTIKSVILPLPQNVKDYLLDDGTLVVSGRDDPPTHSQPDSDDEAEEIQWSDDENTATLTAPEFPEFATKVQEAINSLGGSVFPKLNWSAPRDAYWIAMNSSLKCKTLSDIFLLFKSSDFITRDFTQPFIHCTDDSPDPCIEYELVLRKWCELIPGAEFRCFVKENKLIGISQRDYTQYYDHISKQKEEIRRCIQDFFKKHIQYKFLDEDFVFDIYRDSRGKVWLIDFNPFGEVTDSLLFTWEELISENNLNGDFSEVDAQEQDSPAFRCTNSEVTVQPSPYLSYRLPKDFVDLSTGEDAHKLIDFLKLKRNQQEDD
Chain of UniProt O60508 (O60508 whole entry, looked up): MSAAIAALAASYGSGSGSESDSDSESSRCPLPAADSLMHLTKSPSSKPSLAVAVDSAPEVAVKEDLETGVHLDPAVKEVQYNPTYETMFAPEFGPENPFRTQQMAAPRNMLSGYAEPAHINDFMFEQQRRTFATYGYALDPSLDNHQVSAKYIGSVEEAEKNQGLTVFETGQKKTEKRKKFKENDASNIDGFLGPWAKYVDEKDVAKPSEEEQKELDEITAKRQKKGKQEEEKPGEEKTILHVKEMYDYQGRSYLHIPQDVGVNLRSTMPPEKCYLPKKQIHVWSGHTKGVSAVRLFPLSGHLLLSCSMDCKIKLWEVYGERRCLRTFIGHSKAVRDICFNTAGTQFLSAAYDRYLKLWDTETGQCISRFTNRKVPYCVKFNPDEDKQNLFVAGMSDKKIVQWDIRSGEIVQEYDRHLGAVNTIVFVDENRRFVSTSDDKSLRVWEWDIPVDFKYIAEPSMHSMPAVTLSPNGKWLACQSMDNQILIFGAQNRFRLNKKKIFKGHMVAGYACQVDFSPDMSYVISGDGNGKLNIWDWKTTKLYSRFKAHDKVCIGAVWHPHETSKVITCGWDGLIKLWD
Chain of UniProt Q5BKX5 (Q5BKX5 whole entry, looked up): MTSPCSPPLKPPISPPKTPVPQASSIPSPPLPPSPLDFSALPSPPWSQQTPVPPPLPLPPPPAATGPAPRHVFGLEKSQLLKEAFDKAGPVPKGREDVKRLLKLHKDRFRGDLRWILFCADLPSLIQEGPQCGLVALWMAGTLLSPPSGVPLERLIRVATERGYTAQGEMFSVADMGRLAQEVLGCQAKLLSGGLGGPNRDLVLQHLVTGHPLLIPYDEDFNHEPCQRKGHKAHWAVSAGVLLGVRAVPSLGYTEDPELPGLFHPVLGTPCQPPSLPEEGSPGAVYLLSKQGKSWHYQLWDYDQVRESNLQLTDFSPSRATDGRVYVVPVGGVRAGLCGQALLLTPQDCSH
Chain of UniProt P55212 (P55212 whole entry, looked up): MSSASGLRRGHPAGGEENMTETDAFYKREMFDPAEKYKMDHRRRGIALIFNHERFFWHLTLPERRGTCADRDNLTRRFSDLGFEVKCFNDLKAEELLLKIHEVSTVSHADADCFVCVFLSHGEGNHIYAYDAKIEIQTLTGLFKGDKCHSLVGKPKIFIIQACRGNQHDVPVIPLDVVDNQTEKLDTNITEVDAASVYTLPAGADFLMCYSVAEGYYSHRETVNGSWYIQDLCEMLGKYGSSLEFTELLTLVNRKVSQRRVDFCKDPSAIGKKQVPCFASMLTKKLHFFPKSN

Target | log2 fold change (vemurafenib) | log2 fold change [1] | log2 fold change (barasertib) | log2 fold change [2] | log2 fold change (volasertib) | log2 fold change [3] | log2 fold change [4] | log2 fold change [5] | log2 fold change (saracatinib) | log2 fold change (sotrastaurin) | log2 fold change (alvocidib) | log2 fold change (Tubastatin A) | log2 fold change [6] | log2 fold change (defactinib) | log2 fold change [7] | log2 fold change (encorafenib) | log2 fold change [8] | log2 fold change (alisertib) | log2 fold change [9] | log2 fold change (gefitinib)
CAPNS1 (UniProt P04632) | -0.032 | 0.021 | 0.11 | -0.027 | 0.04 | -0.006 | -0.334 (active) | 0.07 | 0.003 | -0.012 | 0.021 | -0.022 | 0.032 | 0.027 | -0.005 | 0.022 | -0.129 | -0.012 | -0.051 | -0.062
CHAF1A (UniProt Q13111) | 0.005 | 0.005 | 0.006 | 0.029 | 0.003 | -0.009 | 0.029 | 0.004 | 0.038 | -0.016 | -0.003 | -0.089 | -0.019 | 0.02 | 0.038 | 0.003 | 0.063 | -0.107 | -0.01 | -0.065
CAMK2G isoform 8 (UniProt Q13555) | 0.067 | -0.03 | 0.058 | 0.102 | -0.033 | -0.079 | -0.001 | 0.022 | 0.086 | 0.345 (active) | 0.334 (active) | -0.098 | 0.223 | 0.006 | 0.034 | -0.199 | -0.007 | -0.013 | 0.144 | -0.013
CASP6 (UniProt P55212) | 0.006 | -0.012 | -0.071 | 0.018 | -0.017 | 0.025 | 0.242 | 0.013 | -0.004 | -0.016 | -0.011 | -0.003 | 0.067 | 0.039 | -0.046 | -0.015 | -0.026 | 0.023 | -0.029 | 0.061
CDC123 (UniProt O75794) | -0.052 | 0.014 | 0.04 | -0.12 | -0.05 | 0.032 | 0.018 | -0.021 | 0.012 | 0.013 | 0.019 | -0.125 | 0.009 | 0.007 | -0.03 | 0.018 | 0.136 | -0.004 | -0.023 | -0.001
ATRIP (UniProt Q8WXE1) | 0.174 | 0.002 | -0.036 | -0.281 (active) | -0.06 | -0.013 | 0.031 | -0.001 | 0.048 | 0.002 | 0.012 | -0.105 | -0.074 | -0.114 | -0.141 | 0.068 | -0.061 | 0.016 | 0.03 | 0.026
CDK11B (UniProt P21127) | 0.025 | 0.002 | 0.022 | -0.087 | -0.057 | 0.029 | -0.047 | -0.048 | -0.024 | 0.01 | 0.273 (active) | -0.081 | 0.012 | -0.013 | 0.019 | -0.012 | 0.108 | 0.012 | -0.036 | -0.016
CDC40 (UniProt O60508) | 0.01 | 0.013 | -0.016 | -0.105 | -0.001 | 0.034 | -0.006 | 0.046 | -0.056 | -0.049 | 0.016 | 0.147 | 0.045 | -0.002 | 0.069 | 0.095 | 0.069 | -0.049 | 0.034 | -0.021
BCR (UniProt P11274) | 0.012 | 0.043 | -0.021 | -0.062 | -0.056 | 0.015 | -0.112 | -0.029 | 0.024 | -0.018 | -0.007 | -0.181 | 0.002 | -0.008 | -0.005 | 0.036 | 0.085 | -0.008 | -0.021 | -0.024
C19orf54 (UniProt Q5BKX5) | 0.08 | -0.028 | 0.002 | -0.043 | -0.058 | -0.06 | 0.013 | 0.003 | -0.027 | -0.027 | -0.032 | 0.004 | 0.048 | -0.039 | 0.023 | 0.024 | 0.151 | -0.099 | 0.069 | 0.08
CDK2 (UniProt P24941) | -0.012 | 0.012 | -0.01 | -0.059 | -0.025 | 0.008 | -0.055 | 0.167 | -0.017 | 0.09 | 0.304 (active) | 0.021 | 0.08 | 0.196 | 0.048 | 0.016 | -0.012 | -0.01 | 0.072 | -0.012
CDK9 isoform 2 (UniProt P50750) | -0.117 | -0.064 | -0.025 | 0.009 | 0.002 | 0.175 | -0.203 | 0.079 | 0.005 | 0.34 (active) | 0.578 (active) | -0.042 | 0.024 | 0.392 (active) | 0.016 | -0.008 | -0.033 | -0.003 | 0.191 | 0.008
ATXN2 (UniProt Q99700) | 0.007 | -0.004 | 0.012 | 0.057 | 0.001 | 0.022 | 0.005 | -0.03 | -0.014 | 0.052 | 0.046 | -0.047 | 0.016 | -0.019 | 0.001 | 0.018 | -0.003 | -0.032 | 0.011 | 0.006
CEP120 (UniProt Q8N960) | 0.052 | -0.098 | 0.033 | -0.411 | 0.029 | -0.134 | -0.233 | 0.119 | 0.008 | 0.034 | -0.046 | 0.098 | -0.096 | -0.025 | 0.273 | 0.065 | -0.117 | 0.141 | 0.038 | 0.119
CAD (UniProt P27708) | 0.005 | 0.026 | -0.004 | -0.037 | -0.069 | 0.012 | -0.085 | 0.003 | -0.004 | 0.003 | 0 | -0.063 | 0.01 | -0.022 | -0.008 | 0.001 | 0.067 | -0.007 | -0.015 | -0.032
ATR (UniProt Q13535) | 0.059 | 0.013 | 0 | 0.017 | -0.13 | 0.018 | -0.307 | 0.337 | 0.018 | 0.081 | -0.134 | -0.067 | 0.029 | -0.07 | -0.001 | 0.045 | -0.193 | 0.115 | 0.077 | 0.052
